Data from ChEMBL document CHEMBL1157539, “Thousands of chemical starting points for antimalarial lead identification” (Nature, 2010).

The compounds below were run on Plasmodium falciparum (assay: GSK_TCMDC: Inhibition of Plasmodium falciparum Dd2 in whole red blood cells, using parasite LDH activity as an index of growth. Test compounds present at 2uM).
Type: functional

Point of comparison: `CS(=O)(=O)CCNCc1ccc(-c2ccc3c(Nc4ccc(F)cc4Cl)ccnc3c2)o1`, Inhibition 98%. Against it:
- CCCN(Cc1nnc(-c2ccco2)o1)C(=O)C1CCCN(C(=O)c2ccc(Cl)cc2)C1 (stereo not given) — lower, 96%
- CN1CCN(c2cc3c(cc2Cl)CCN3C(=O)Cc2ccc(Cl)c(NC(=O)Nc3cccc(C#N)c3)c2)CC1 — lower, 40%
- CC(C)CNCc1ccc(-c2cccc(CN(CCN(C)C)C(=O)CCC3CCCC3)c2)cc1.O=C(O)C(F)(F)F — lower, 81%
- COc1ccc2nccc([C@@H](O)CN3CCC(NC(=O)/C=C/c4cccc(NC(C)=O)c4)CC3)c2c1 — lower, 60%
- CCn1c(-c2nonc2N)nc2c(Cl)ncc(O[C@H](CCN)c3ccccc3F)c21.Cl — lower, 88%
- CCN(CC)CCCN1CCN(C(=O)c2cccc(-c3noc(C(F)(F)F)n3)c2)CC1 — lower, 74%
- Cc1cccc(Nc2nccc(Nc3cccc(C(=O)NCCN4CCOCC4)c3)n2)c1 — lower, 11%
- Cc1cc(O)c(CN(C)Cc2ccc3c(c2)OCO3)cc1C(C)C — lower, 74%
- CCC(Cc1ccccc1)c1cc(O)c(Cc2ccc(-c3ccccc3)cc2)c(=O)o1 (stereo not given) — lower, 0%
- Cl.Cn1c2ccccc2c2c3ccccc3c(CNC(CO)(CO)CO)cc21 — lower, 78%
- N=C(N)c1ccc(NC(=O)c2cc(Sc3ccc(O)c(C(=O)Nc4ccc(C(=N)N)cc4)c3)ccc2O)cc1 — lower, 87%
- O=C(/C=C/c1ccc(Cl)c(Cl)c1)NCCCCCN1CCC(NC(=O)Nc2ccc(Cl)cc2Cl)CC1 — lower, 33%
- Cc1nnsc1C(=O)Nc1ccc(-c2cccc(-c3nc4cccc(C)c4[nH]3)c2)cc1 — lower, 47%
- CC(C)(C)C1CC(=O)CC2C(=O)N(C3CCCCC3)C(=O)C21 (stereo not given) — lower, 27%
